Assay [1] is described as follows: Nuclear factor erythroid 2-related factor 2/antioxidant responsive element (Nrf2/ARE) small molecule agonists: qHTS cell viability counter screen in human keratinocytes (AID 1919968; active = well fitted curve in the direction sought with a large enough effect in the repeat runs; an effect the other way counts as inactive or inconclusive; also: nearly all actives have a fitted effect of over 55% in size; also: potency is read from the fitted curve at half-maximal effect). The method, boiled down:
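Cells of the KeratinoSens line were plated at 1,500 per well and left for 5 h before compound transfer from DMSO stocks. After a 23 h incubation (37 C, 5% CO2), CellTiter-Fluor was added. Signal was taken as fluorescence intensity 1 h later.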

For assay [2], the target named is Gonadotropin-releasing hormone receptor (Homo sapiens) (UniProt P30968). As to the kind of experiment: Human gonadotropin-releasing hormone receptor (GnRHR) small molecule agonists, calcium flux assay in GnRHR-HEK293 cells (AID 1920063). Also: nearly all actives have a fitted effect of over 35% in size. The method, boiled down:
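Compounds dissolved in DMSO are pin-transferred onto dye-loaded GnRHR-HEK293 cells, which were seeded 18 h before at 37 C/5% CO2. Calcium signal is read as fluorescence intensity at 1 s intervals for 3 min.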
On the technique in general: Calcium assays in cells follow changes in intracellular calcium, usually with a dye or a luminescent sensor.

Assay [3] concerns the target KiSS-1 receptor (Homo sapiens) (UniProt Q969F8). Kind of assay: Human kisspeptin (KISS1R) small molecule agonists, calcium flux assay in KISS1R-HEK293 cells (AID 1920064; active = well fitted curve in the direction sought with a large enough effect in the repeat runs; an effect the other way counts as inactive or inconclusive). In outline: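 Cell line: HEK293, stable human KISS1R. Dye loading 1 h at 37 C after 18 h culture. Read: kinetic fluorescence, 480/540 nm, 3 min at 1 s intervals.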
Assay [4] is described as follows: G protein-coupled receptor (GPCR) small molecule agonists, calcium flux assay: HEK293 wild type cell line counter screen (AID 1920065). The method, boiled down:
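Tox21 10K compounds, 15 concentrations each in triplicate, pin-transferred in DMSO onto dye-loaded cells; kinetic read at 480/540 nm for 3 min, 1 s intervals.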

A short description of assay [5]: p53 small molecule agonists, cell-based qHTS assay with human liver microsomes (AID 1963577).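 Also: p53 response element beta-lactamase reporter cells with liver microsomes plus NADPH.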 In outline: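 p53RE-bla cells; 5 h settle, 37 C/5% CO2; cpd + HLM 0.5 mg/mL + NADPH 0.5 mg/mL (final); 16 h 37 C; LiveBLAzer 2 h RT dark; fluorescence readout.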
(In general: qHTS replaces the single test concentration by a dilution series.)

A short description of assay [6]: p53 small molecule agonists, cell-based qHTS assay with rat liver microsomes (AID 1963578). The method, boiled down:
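Rat liver microsome activation: microsomes 0.5 mg/mL, NADPH 0.5 mg/mL final; p53RE-bla cells, 16 h 37 C; LiveBLAzer readout, 2 h RT dark.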

Assay [7] can be described thus: p53 small molecule agonists, cell-based qHTS assay with human liver microsomes: qHTS cell viability counter screen (AID 1963579). Also: nearly all actives have a fitted effect of over 45% in size. The method, boiled down:
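Luminescent CellTiter-Glo read-out, 30 min at room temperature, gauged cytotoxicity in p53RE-bla cells exposed 16 h at 37 C to DMSO-dissolved compounds with metabolic activation by human liver microsomes and NADPH, each 0.5 mg/mL final.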

A short description of assay [8]: p53 small molecule agonists, cell-based qHTS assay with rat liver microsomes: qHTS cell viability counter screen (AID 1963580). Also: nearly all actives have a fitted effect of over 45% in size. Also: potency is read from the fitted curve at half-maximal effect. In outline: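 After the beta-lactamase ratio was read, CellTiter-Glo was added to the same wells and luminescence measured at 30 min; cells had been treated 16 h at 37 C with compounds, rat liver microsomes and NADPH (0.5 mg/mL final each).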

Assay [9] is described as follows: p53 small molecule agonists, cell-based qHTS assay: qHTS cell viability counter screen (AID 1963581). Also: nearly all actives have a fitted effect of over 45% in size. Also: potency is read from the fitted curve at half-maximal effect. In outline: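 ATP content measured by luminescence in HCT-116 p53RE-bla cells treated 16 h at 37 C, same wells as the reporter screen.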
Assay [10] in a line: p53 small molecule agonists, cell-based qHTS assay (AID 1963582; active = well fitted activation curve with a large enough effect in the signal ratio in the repeat runs, not every such curve was filed as active; the % refers to the signal ratio). The method, boiled down:
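16 h compound exposure (37 C) of p53 response element–bla cells, preceded by 5 h recovery at 37 C/5% CO2; read-out via LiveBLAzer B/G FRET substrate, 2 h RT, fluorescence intensity.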

Assay [11] addresses 5-hydroxytryptamine receptor 2A (Homo sapiens) (UniProt P28223). As to the kind of experiment: 5-hydroxytryptamine receptor 2A (HTR2A) small molecule antagonists, cell-based qHTS assay (AID 1963586). Also: nearly all actives have a fitted effect of over 45% in size. In outline:
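CHO cells stably expressing human HTR2A were plated for 18 h at 37 C, then loaded with calcium dye for 1 h. Compounds were preincubated 5 min at room temperature before DOI (4 nM solution) was added. Kinetic fluorescence was read for 3 min.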

Assay [12] has the same target. As to the kind of experiment: 5-hydroxytryptamine receptor 2A (HTR2A) small molecule agonists, cell-based qHTS assay (AID 1963587). Also: nearly all actives have a fitted effect of over 30% in size. In outline:
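CHO cells stably expressing human HTR2A, plated 18 h, loaded with calcium dye 1 h at 37 C. Agonist mode: compounds added and intracellular calcium fluorescence recorded kinetically for 2 min at 1 sec intervals.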

The target in assay [13] is Muscarinic acetylcholine receptor M1 (Homo sapiens) (UniProt P11229). As to the kind of experiment: Cholinergic receptor muscarinic 1 (CHRM1) small molecule antagonists, cell-based qHTS assay (AID 1963588). Also: nearly all actives have a fitted effect of over 40% in size. In outline: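 Compounds were tested at 15 concentrations in three independent runs. Dye-loaded CHRM1-CHO cells were exposed 5 min at room temperature before stimulation by acetylcholine added at 50nM. Intracellular calcium was read kinetically on FDSS for 3 min.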
Chain of Muscarinic acetylcholine receptor M1 (Homo sapiens) (P11229 whole entry, looked up): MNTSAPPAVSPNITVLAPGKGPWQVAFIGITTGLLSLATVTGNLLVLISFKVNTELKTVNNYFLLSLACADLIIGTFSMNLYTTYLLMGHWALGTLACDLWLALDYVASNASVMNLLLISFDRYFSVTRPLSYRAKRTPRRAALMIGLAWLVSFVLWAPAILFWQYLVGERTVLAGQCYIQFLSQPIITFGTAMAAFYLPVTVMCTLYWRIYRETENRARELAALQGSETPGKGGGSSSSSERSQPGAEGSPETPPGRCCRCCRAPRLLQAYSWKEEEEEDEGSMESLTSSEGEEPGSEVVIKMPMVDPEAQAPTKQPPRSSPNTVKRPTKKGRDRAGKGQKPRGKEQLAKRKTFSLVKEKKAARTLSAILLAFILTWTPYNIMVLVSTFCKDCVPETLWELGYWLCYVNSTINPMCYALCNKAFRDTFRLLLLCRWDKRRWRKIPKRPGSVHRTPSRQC

Assay [14] has the same target. As to the kind of experiment: Cholinergic receptor muscarinic 1 (CHRM1) small molecule agonists, cell-based qHTS assay (AID 1963589). Also: nearly all actives have a fitted effect of over 35% in size. The method, boiled down: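 Homogeneous fluorescence calcium flux, agonist mode. Human M1-expressing CHO cells; compound dosed at 15 concentrations, three independent runs; signal sampled every 1 sec.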
Assay [15] in a line: cAMP Responsive Elements (CRE) small molecule agonists, cell-based qHTS assay (AID 1963590). In outline:
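HEK 293T cells stably bearing CRE-bla were plated at 2,000 cells per well and rested 18 h. Compounds, positive controls or DMSO were added for 3 h at 37 C. LiveBLAzer B/G substrate was then loaded for 2 h at room temperature.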

The nature of assay [16]: cAMP Responsive Elements (CRE) small molecule antagonists, cell-based qHTS assay (AID 1963591; active = well fitted inhibition curve with a large enough effect in the signal ratio in the repeat runs, not every such curve was filed as active; the % refers to the signal ratio). The method, boiled down: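 First, CRE-bla HEK293T cells settled 18 h at 37 C. Next, compound and 0.25 uM final NKH477 were applied for 3 h. Last, LiveBLAzer B/G substrate was loaded for 2 h at room temperature.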
Assay [17] has as its target Beta-2 adrenergic receptor (Homo sapiens) (UniProt P07550). Kind of assay: Adrenergic beta2 receptor (ADRB2) small molecule antagonists, cell-based qHTS assay (AID 1963592). Also: series mostly up to about 92 µM; nearly all actives have a fitted effect of over 50% in size. The method, boiled down:
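Assay format: CHO-ADRB2 cells, 18-20hr seeding at 37C/5% CO2, then compound plus 1nM isoproterenol agonist mix for 0.5hr RT. Homogeneous time-resolved fluorescence cAMP detection after 1hr, expressed as 665/615 nm ratio.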

The target is the same in assay [18]. Kind of assay: Adrenergic beta2 receptor (ADRB2) small molecule agonists, cell-based qHTS assay (AID 1963593). Also: potency is read from the fitted curve at half-maximal effect.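 As to activation: CHO cells stably overexpressing human ADRB2.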 In outline:
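CHO cells stably over-expressing ADRB2 were plated overnight at 37C, then dosed with compounds plus a stimulation mix containing 100uM IBMX and 25uM Ro-20-1724 for 0.5hr at room temperature. cAMP was measured by HTRF competition, 1hr.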

Assay [19] deals with D(2) dopamine receptor (Homo sapiens) (UniProt P14416). As to the kind of experiment: Dopamine D2 receptor (DRD2) small molecule agonists, cell-based qHTS assay (AID 1963594). Also: nearly all actives have a fitted effect of over 35% in size. In outline: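 HEK293 cells stably expressing human DRD2, pre-treated with PDE inhibitor Ro20-1724 (0.1 mM final) and compound 10 min at room temperature, then stimulated with NKH477 (200nM […]) for 30 min. cAMP read by HTRF (665/620 nm).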
Chain of D(2) dopamine receptor (Homo sapiens) (P14416 whole entry, looked up): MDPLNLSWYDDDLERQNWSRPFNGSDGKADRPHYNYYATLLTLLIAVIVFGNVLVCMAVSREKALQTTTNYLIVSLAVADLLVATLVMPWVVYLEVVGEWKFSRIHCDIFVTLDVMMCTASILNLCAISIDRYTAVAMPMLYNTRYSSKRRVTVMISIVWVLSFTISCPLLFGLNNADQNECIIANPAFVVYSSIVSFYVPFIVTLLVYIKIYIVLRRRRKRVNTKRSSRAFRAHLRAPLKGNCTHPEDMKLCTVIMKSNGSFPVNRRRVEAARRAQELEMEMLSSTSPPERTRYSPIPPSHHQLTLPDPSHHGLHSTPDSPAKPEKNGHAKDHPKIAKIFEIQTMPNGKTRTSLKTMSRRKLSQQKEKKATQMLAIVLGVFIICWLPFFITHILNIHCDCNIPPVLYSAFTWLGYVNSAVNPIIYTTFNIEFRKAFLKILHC

Assay [20] shares this target. As to the kind of experiment: Dopamine D2 receptor (DRD2) small molecule antagonists, cell-based qHTS assay (AID 1963595; active = well fitted inhibition curve with a large enough effect in the signal ratio in the repeat runs, with a control signal flat; the % refers to the signal ratio). The method, boiled down: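 In this cell-based antagonist screen, compounds act for 10 min at room temperature before a 30 min challenge with 12 nM quinpirole and 200 nM NKH477. cAMP is quantified by HTRF competition in DRD2-HEK293 cells containing 0.1 mM Ro20-1724.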

Each structure is given as a SMILES string. Values joined by “and” are separate entries in the source; they are usually repeats but may differ in a detail not shown here. Identical values can stand only once. Results filed as inconclusive are left out. Active and inactive are the calls of the source. Unless noted, calls follow the shape of the full dose curve.

Chain of Gonadotropin-releasing hormone receptor (Homo sapiens) (P30968 whole entry, looked up): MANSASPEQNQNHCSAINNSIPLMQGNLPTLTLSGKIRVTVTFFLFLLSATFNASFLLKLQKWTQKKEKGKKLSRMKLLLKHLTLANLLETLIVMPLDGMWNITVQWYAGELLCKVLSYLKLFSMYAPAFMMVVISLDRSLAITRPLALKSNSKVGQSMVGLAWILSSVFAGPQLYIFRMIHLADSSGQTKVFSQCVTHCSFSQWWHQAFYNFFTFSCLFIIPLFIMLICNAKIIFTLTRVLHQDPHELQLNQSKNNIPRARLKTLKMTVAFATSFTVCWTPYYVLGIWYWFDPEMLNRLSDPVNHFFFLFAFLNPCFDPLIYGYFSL
Chain of KiSS-1 receptor (Homo sapiens) (Q969F8 whole entry, looked up): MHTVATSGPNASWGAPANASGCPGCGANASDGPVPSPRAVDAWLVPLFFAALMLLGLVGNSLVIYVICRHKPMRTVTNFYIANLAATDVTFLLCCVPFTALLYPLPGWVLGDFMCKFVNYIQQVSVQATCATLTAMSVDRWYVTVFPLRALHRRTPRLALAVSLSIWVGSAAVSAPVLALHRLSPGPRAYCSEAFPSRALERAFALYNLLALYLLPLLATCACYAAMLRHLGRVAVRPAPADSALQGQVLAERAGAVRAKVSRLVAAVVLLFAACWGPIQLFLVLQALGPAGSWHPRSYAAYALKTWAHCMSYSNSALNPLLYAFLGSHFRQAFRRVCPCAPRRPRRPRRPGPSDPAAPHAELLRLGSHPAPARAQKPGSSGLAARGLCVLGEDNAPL
Chain of 5-hydroxytryptamine receptor 2A (Homo sapiens) (P28223 whole entry, looked up): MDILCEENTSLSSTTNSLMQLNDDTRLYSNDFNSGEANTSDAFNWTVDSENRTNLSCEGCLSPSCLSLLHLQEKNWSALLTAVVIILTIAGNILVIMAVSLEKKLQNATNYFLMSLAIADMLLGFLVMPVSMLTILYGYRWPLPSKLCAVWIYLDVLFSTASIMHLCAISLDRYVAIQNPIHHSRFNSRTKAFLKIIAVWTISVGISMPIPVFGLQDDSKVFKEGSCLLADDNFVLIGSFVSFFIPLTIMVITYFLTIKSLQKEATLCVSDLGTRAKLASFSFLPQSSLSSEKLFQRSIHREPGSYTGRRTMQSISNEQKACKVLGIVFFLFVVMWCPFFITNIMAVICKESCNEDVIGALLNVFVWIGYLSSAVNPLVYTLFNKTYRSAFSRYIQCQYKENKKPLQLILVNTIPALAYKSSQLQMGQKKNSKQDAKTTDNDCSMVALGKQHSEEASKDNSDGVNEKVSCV
Chain of Beta-2 adrenergic receptor (Homo sapiens) (P07550 whole entry, looked up): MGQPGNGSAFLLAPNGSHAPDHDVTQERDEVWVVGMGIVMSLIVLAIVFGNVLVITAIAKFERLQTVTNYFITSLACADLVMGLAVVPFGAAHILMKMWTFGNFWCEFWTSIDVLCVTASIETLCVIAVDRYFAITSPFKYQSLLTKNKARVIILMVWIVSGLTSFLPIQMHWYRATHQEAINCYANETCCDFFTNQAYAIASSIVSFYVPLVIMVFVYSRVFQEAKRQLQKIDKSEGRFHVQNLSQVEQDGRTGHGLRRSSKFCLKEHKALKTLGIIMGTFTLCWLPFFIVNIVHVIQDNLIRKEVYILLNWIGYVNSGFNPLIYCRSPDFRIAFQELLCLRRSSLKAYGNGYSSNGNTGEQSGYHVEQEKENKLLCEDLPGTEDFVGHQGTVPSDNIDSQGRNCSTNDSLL

As for `O=C1OC(=O)C2CC=CCC12` (centres undefined), the Potency entry in assay [1], in [2], in [3], in [4], in assay [5] and in [6] was “inactive” throughout. In addition, the Potency result in assay [7], in assay [8], in assay [9], in assay [10], in [11] and in assay [12] was “inactive” in each case. Further, the Potency entry in [13], in [14], in assay [15], in assay [16], in [17] and in assay [18] was “inactive” in each case. For the same molecule, the Potency entry in assay [19] and in [20] was “inactive” throughout.
As for `CCOC(OCC)OCC`, the Potency result in assay [1], in assay [2], in assay [3], in assay [4], in [5] and in assay [6] was “inactive” each time. In addition, the Potency result in assay [7], in assay [8], in assay [9], in [10], in assay [11] and in assay [12] was “inactive” throughout. The Potency entry in assay [13], in assay [14], in assay [15], in [16], in [18] and in assay [19] was “inactive” in each case. The Potency result in assay [20] is “inactive”.
On to `NS(=O)(=O)c1cc2c(cc1C(F)(F)F)NC(Cc1ccccc1)NS2(=O)=O` (centres undefined), for which the Potency result in assay [1], in assay [2], in assay [3], in [4], in assay [5] and in assay [6] was “inactive” throughout. The Potency result in assay [7], in assay [8], in [9], in assay [10], in assay [11] and in assay [12] was “inactive” in each case. Besides, the Potency entry in [13], in [14], in assay [15], in [16], in assay [19] and in assay [20] was “inactive” each time. The Potency in [18] is 1.5 µM (active).
Take `O=C(O)c1ccccc1OP(=O)(O)O`: the Potency entry in assay [1], in assay [2], in [3], in assay [4], in [5] and in [6] was “inactive” throughout. In addition, the Potency result in [7], in assay [8], in assay [9], in assay [10], in assay [11] and in assay [12] was “inactive” throughout. Further, the Potency result in assay [13], in assay [14], in [15], in assay [16], in [17] and in assay [19] was “inactive” in each case. Besides, the Potency entry in [20] was “inactive”.
Take `CC(C)c1ccc2c(C(C)C)cc(C(C)C)c(S(=O)(=O)O)c2c1`: the Potency entry in [1], in assay [3], in assay [5], in [6], in assay [7] and in assay [8] was “inactive” in each case. For the same molecule, the Potency entry in [9], in assay [10], in assay [11], in assay [12], in assay [13] and in assay [14] was “inactive” throughout. Also, the Potency result in [15], in assay [16], in [17], in [19] and in assay [20] was “inactive” in each case.
On to `CCCCC(CC)COP(=O)(O)OCC(CC)CCCC` (centres undefined), for which the Potency in assay [1] is 54.6 µM (active) and 54.5 µM (active); in assay [8] it was 28.9 µM (active); in assay [9], 20.5 µM (active) and 25.7 µM (active). Besides, the Potency entry in assay [4], in assay [11], in [12], in [13], in [14] and in assay [16] was “inactive” in each case. In addition, the Potency result in assay [19] and in assay [20] was “inactive” each time.
For the molecule `CCCCOC(=O)C(C)OC(=O)CCC` (centres undefined), the Potency entry in [1], in assay [2], in [3], in assay [4], in assay [5] and in assay [6] was “inactive” throughout. Moreover, the Potency result in assay [7], in assay [8], in assay [9], in [10], in assay [11] and in [12] was “inactive” each time. For the same molecule, the Potency entry in assay [13], in assay [14], in assay [15], in assay [16], in assay [18] and in [19] was “inactive” each time. In addition, in [20], the Potency entry is “inactive”.
